# “And” between values parts separate entries of the source, which are not always exact repeats. Equal values may be shown once. About 2,400 (0.67%) of roughly 360,000 compounds were called active. The sample holds actives, similar compounds and a random draw of the others, so the mix is not that of the screen. Unmarked numbers belong to inactive results. Rule as the data show it: active = enhancement above about 30%; inactive = the rest.
# Biological target: Thyrotropin-releasing hormone receptor (Homo sapiens) (UniProt P34981)
# Sequence (P34981 whole entry, looked up): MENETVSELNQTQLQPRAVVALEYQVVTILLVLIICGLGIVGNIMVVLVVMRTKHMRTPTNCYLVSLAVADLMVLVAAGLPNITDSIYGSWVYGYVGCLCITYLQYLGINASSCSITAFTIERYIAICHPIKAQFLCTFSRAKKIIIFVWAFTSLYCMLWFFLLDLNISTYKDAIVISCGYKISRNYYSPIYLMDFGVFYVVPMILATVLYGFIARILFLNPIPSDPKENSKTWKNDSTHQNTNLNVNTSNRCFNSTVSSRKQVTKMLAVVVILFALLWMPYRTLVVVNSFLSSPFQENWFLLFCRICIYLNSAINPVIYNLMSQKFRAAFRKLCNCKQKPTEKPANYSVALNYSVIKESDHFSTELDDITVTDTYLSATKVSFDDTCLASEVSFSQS
# Assay: qHTS for Small Molecule Agonists and Allosteric Enhancers of Human TRH Receptor: Primary Screen for Enhancers; also: 0% is about no effect
# Conditions: TRHR cells, fluo-8 calcium fluorescence, EC20 TRH enhancement; at 2 µM; active compounds read high
# Procedure, shortened: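 Enhancer read-out: after compound pinning and an initial kinetic agonist-mode read, an EC20 of TRH (10 nM final) was injected and fluo-8 calcium signal (Ex 480/Em 530) followed at 1 s/cycle for 100 cycles in TRHR-expressing cells.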
row,Structure (SMILES),enhancement
1,CCCCN(C(=O)c1ccc2ccccc2c1)c1c(N)n(CCCC)c(=O)[nH]c1=O,-1.43%
2,COc1ccc(Cl)cc1NC(=O)CCn1c(=O)c2cccn2c2ccccc21,1.46%
3,Cc1ccc(C(=O)Cn2cccn2)cc1,-2.28%
4,Cc1nc2nc(SCC(=O)NC3CCC(C)CC3)nn2c(C)c1Cc1ccccc1Cl (stereo not drawn),3.16%
5,Cc1ccccc1CSc1nc2c([nH]c3ccccc32)c(=O)n1C,-2.07%
6,O=C(c1ccccn1)c1ncc(C(F)(F)F)cc1Cl,1.39%
7,C[C@H](NC(=O)NCCc1ccccc1)C(=O)O,33.9% (active)
8,COC1=C/C(=C/c2c(N)n3nc(CC(=O)N4CCOCC4)sc3nc2=O)C=CC1=O,2.92%
9,Cc1ccc(NC(=O)COC(=O)CNC(=O)c2ccc(Cl)cc2Cl)cc1S(=O)(=O)N1CCOCC1,1.95%
10,CC1COc2ccccc2N1S(=O)(=O)c1ccccc1 (stereo not drawn),-5.39%
11,CN(C(=O)CSc1nnc(NC(=O)Nc2ccccc2)s1)c1ccccc1,-6.25%
12,COc1ccc(N2CCN(C(=O)C3CCCN(C(=O)c4cc5sccc5n4C)C3)CC2)cc1 (stereo not drawn),32.5% (active)
13,CC1COc2ccccc2N1C(=O)c1cccnc1Cl (stereo not drawn),30.7% (active)
14,O=C(NCc1nnc(C(=O)Nc2ccc(C(F)(F)F)cc2Cl)o1)c1ccccc1,0.059%
15,CN(C(=O)CSc1nnc(Nc2ccccc2)s1)C1CCS(=O)(=O)C1 (stereo not drawn),51.4% (active)
16,O=C(CN1C(=O)c2cccc3cccc1c23)Nc1ccccc1,43.7% (active)
17,Cc1nn(Cc2ccccc2)c(C)c1C(=O)NCCCN1CCCC1=O,8.55%
18,CC(CCc1ccccc1)NC(=O)c1cnc(Cl)c(Cl)c1 (stereo not drawn),-11.8%
19,Cc1ccc(S(=O)(=O)N2CCN(C(=O)c3cccs3)CC2)cc1,0.403%
20,C=CCO/N=C/C1=C(O)C(C(=O)OC)C(C)(C)CC1=O (stereo not drawn),-2.52%
21,CCOc1cc(/C=C2\SC(N3CCCC(C)C3)=NC2=O)ccc1O (stereo not drawn),-4.09%
22,Cc1ccc(Oc2c(C(F)(F)F)oc3c(CN4CCCCC4)c(O)ccc3c2=O)cc1,0.578%

row,Structure (SMILES),enhancement
1,CN(C)c1ccc(Nc2c3c4c(cccc4n(C)c2=O)C(=O)c2ccccc2-3)cc1,30.8% (active)
2,COc1ccc(CCn2ccc(O)c(Cc3ccc(Cl)cc3Cl)c2=O)cc1OC,54.5% (active)
3,NC(N)=Nc1nc(-c2ccccc2)c2cc(Cl)ccc2n1,48.4% (active)
4,O=C(NCCS(=O)(=O)N1CCN(c2ccc(F)cc2)CC1)c1ccccc1Br,1.15%
5,CC(C)(C)OC(=O)N1CCC(c2c(C(=O)N3CCN(c4cccc(Cl)c4)CC3)cnn2-c2cccc(Cl)c2)CC1,-12.3%
6,COc1ccc(C2(O)C(=O)Nc3ccccc32)cc1 (stereo not drawn),-4.9%
7,COc1ccc(OC)c(-c2noc(N3CCN(c4cc(Cl)ccc4C)CC3)n2)c1,-2.59%
8,COc1ccc(C2COC(=O)C2=N)c(NC(=O)c2ccccc2)c1 (stereo not drawn),-7.29%
9,Cc1nc(N=C(N)N)nc2c(C)cccc12,10.2%
10,CCOc1ccc(CNC(=O)c2ccc3nc(CC)c(CC)nc3c2)cc1OC,1.32%
11,O=C(Nc1nnc(C2CC(=O)N(c3ccc(Cl)cc3)C2)s1)c1ccco1 (stereo not drawn),-3.65%
12,COc1c(Cl)cc(C(=O)N(Cc2ccccc2F)C2CCS(=O)(=O)C2)cc1Cl (stereo not drawn),34% (active)
13,Cc1cccnc1CCNC(=O)C1CCC(=O)N(Cc2cccc(F)c2)C1 (stereo not drawn),-0.481%
14,COc1ccc(-c2csc(Nc3ccccn3)n2)cc1,34.5% (active)
15,Cc1c(C(=O)NCc2ccccc2Br)oc2ccc3c(c12)C(=O)CC(C)(C)O3,-2.29%
16,Cc1ccc(S(=O)(=O)N2CCN(CC(=O)N/N=C/c3ccc(Br)s3)CC2)cc1,47.7% (active)
17,Cc1cc(C)c(NC(=O)CCc2c(C)nc3c(c(C)nn3C(C)(C)C)c2C)c(C)c1,31% (active)
18,Cn1nnnc1Sc1ncnc2scc(-c3ccccc3[N+](=O)[O-])c12,-1.81%
19,COc1ccc(CCNC(=O)c2cn(C)c3ccc(S(=O)(=O)N(C)C4CCCCC4)cc3c2=O)cc1OC,-14.3%
20,O=C(CSc1ccc(-c2cccs2)nn1)Nc1ccccc1F,35.3% (active)
21,COC(=O)c1ccc(NC(=O)CCc2c(C)nc3c(c(C)nn3-c3ccc(C)cc3)c2C)cc1,0.187%
22,Cc1ccc(C(=O)Nc2ccc(OCc3cc(=O)n4c(C)csc4n3)cc2)cc1,44.4% (active)

row,Structure (SMILES),enhancement
1,Cc1nn(CC(=O)NCCc2ccccc2)c(=O)c2c1sc1ccccc12,-4.11%
2,O=C1N=C(N2CCOCC2)S/C1=C\C=C/c1ccccc1,-2.61%
3,Cc1nnc(SCC(=O)NCc2ccccc2Cl)c2nn(-c3ccccc3)c(C)c12,4.74%
4,Cc1cn(C)c(CC(=O)NCc2ccccc2)c1C(=O)O,-2.62%
5,CN(CC(=O)Nc1ccccc1F)S(=O)(=O)c1ccc2c(c1)c(=O)n(C)c(=O)n2C,-1.52%
6,Cc1cccc(NC(=O)CSc2ncc(-c3ccccc3)[nH]2)c1C,-2.76%
7,Cc1ccc(C(=O)Nc2ccc(OCc3cc(=O)n4c5c(sc4n3)CCCC5)cc2)cc1,-8.75%
8,CCOC(=O)c1ccc(-n2c(CCC(=O)O)ccc2-c2ccccc2)cc1,-12.3% and 10.9%
9,Cc1ccc(NC2=C(c3ccc(C(F)(F)F)cc3)C(=O)c3ccccc32)cc1F,-15.7%
10,Cc1nnc(SCC(=O)Nc2cccc(N)c2)n1-c1ccccc1,3.5%
11,CC(CCCc1ccccc1)NC(=O)c1nn(-c2ccc(Cl)cc2)nc1CO (stereo not drawn),-3.71%
12,Cc1c(Cl)cccc1NC(=O)c1noc2c1CCCC2,7.16%
13,COc1ccccc1C(=O)N(Cc1ccc(C)o1)C1CCS(=O)(=O)C1 (stereo not drawn),0.844%
14,COc1ccc2oc(=O)c(-c3cn4c(n3)sc3cc(OC)ccc34)cc2c1,1.26%
15,CCN1CCN(Cc2c(O)ccc3oc(C)c(C(=O)Nc4ccc(C)cc4C)c23)CC1,4.91%
16,Cc1csc(SCC(=O)Nc2sccc2C#N)n1,-4.36%
17,O=C(NCc1ccccc1)C1CCCN(S(=O)(=O)c2cccs2)C1 (stereo not drawn),4.34%
18,O=c1cc(CSc2ncn[nH]2)[nH]c2ccc(F)cc12,0.991%
19,COc1ccc(-c2cc(C(=O)Nc3sc4c(c3C(N)=O)CCCC4)no2)cc1,10.2%
20,CCc1ccc(Sc2cc(C(=O)NCCCOC(C)C)c3ccccc3n2)cc1,-9.07%
21,Cc1nn(Cc2ccccc2)c(C)c1C(=O)N1CCN(CC(=O)Nc2ccccc2Cl)CC1,66.2% (active)
22,COc1ccccc1C(=O)NCC(=O)NCCSc1ccc(Br)cc1,0.828%

row,Structure (SMILES),enhancement
1,COc1ccc(/C=C/CN2CCCC(C(=O)c3cc(F)ccc3F)C2)cc1 (stereo not drawn),31.8% (active)
2,Cc1cc(NS(=O)(=O)c2ccc3oc(=O)c4ncn(C)c4c3c2)ccc1Br,-12.1%
3,COc1ccc(CCNC(=O)c2cnc3sc(N4CCCCCC4)nn3c2=O)cc1OC,7.34%
4,COc1cccc(NC(=O)CN2C(=O)c3ccccc3Sc3ncccc32)c1,2.38%
5,O=c1c(=O)n(Cc2c(F)cccc2Cl)ccn1Cc1ccccc1,6.97%
6,Cc1c(/C=N\NC(=O)c2cc3ccccc3o2)c2ccccc2n1C,44.3% (active)
7,COc1cccc(-n2ccn(CC(=O)NCc3ccc(C)cc3)c(=O)c2=O)c1,6.62%
8,COc1cc(OC)cc(C(=O)NCCc2csc3nc(-c4ccccc4F)nn23)c1,-2.81%
9,CCOC(=O)CNC(=O)c1cc2c(=O)n3cccc(C)c3nc2s1,-2%
10,COc1cc(C2C3=C(CCCC3=O)OC3=C2C(=O)CCC3)ccc1OCC(=O)Nc1ccccc1,78.2% (active)
11,COc1cc(CNCCSc2nnnn2C)ccc1OCc1ccc(Cl)cc1Cl,1.67%
12,COc1ccccc1C(=O)Nc1c(C(=O)Nc2ccc(C)cc2)oc2ccccc12,1.48%
13,CC12CCC(C(=O)N3CCN(c4ncccn4)CC3)(c3nc4ccccc4nc31)C2(C)C (stereo not drawn),-2.73%
14,COc1ccccc1-c1nnc(C2CCN(C(=O)c3ccc(Cl)cc3)CC2)o1,49.9% (active)
15,CCc1cc2c(cc3c(=O)n(CC(=O)N4CCN(c5cc(Cl)ccc5C)CC4)nc(CC)n32)s1,-2.18%
16,COc1ccc(NC(=O)CSc2nc(NS(=O)(=O)c3ccc(C)cc3)cc(=O)[nH]2)cc1,-7.18%
17,Cc1cccc(-n2c(=O)c3c(c4cc(C)ccc4n3C)n(CC(=O)Nc3ccccc3Cl)c2=O)c1,-2.31%
18,COc1ccc(-c2noc(CCC(=O)N(C)c3ccccc3C)n2)cc1,6.52%
19,COc1ccc2nc(SCC(=O)Nc3c(C)cc(C)cc3C)[nH]c2c1,0.227%
20,COc1ccc(Nc2cc(=O)n(-c3ccccc3)c3c2c(=O)n(C)c(=O)n3C)cc1,-11.6%
21,Cc1c(C(=O)Nc2cccc(Cl)c2)oc2ccc(S(=O)(=O)N3CCOCC3)cc12,-6.24%
22,COc1ccc(C(=O)N2CCC(c3nc4ccccc4o3)CC2)cc1,6.96%
